Test results taken from PubChem BioAssay (NCATS).
Records with an inconclusive call do not appear. Active and inactive are the calls of the source. Unless noted, the call rests on the fitted dose curve.

Test system: not listed separately
Experiment: qHTS Assay for Lipid Storage Modulators (AID 1519); on activity change, negative = inhibition: on the % scale 0 is the no-effect control and ±100 the full control effect
Settings: Drosophila S3 cells, BODIPY lipid droplet/cell ratio, laser cytometry; at 57.5 µM (top of the series); cells loaded with oleic acid
In short: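 Cells seeded at 5,000 per well were treated with compounds over a concentration series and loaded with oleic acid (400 uM, as added). Lipid droplet fluorescence (488 nm excitation, 500-530 nm channel) was read by laser-scanning cytometry and normalized to 20 uM Triacsin C.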
In the case of `Cc1ncc([N+](=O)[O-])n1CCO`, the activity change, negative = inhibition is reported as 8.03% (inactive). For `COc1c(N2CCNC(C)C2)c(F)cc2c(=O)c(C(=O)O)cn(C3CC3)c12` (stereo unspecified), the activity change, negative = inhibition was 6.55% (inactive). For `O=S(=O)(c1cccc2cnccc12)N1CCCNCC1`, the activity change, negative = inhibition was -2.33% (inactive). With `O=C(N[C@H](CO)[C@H](O)c1ccc([N+](=O)[O-])cc1)C(Cl)Cl` the activity change, negative = inhibition was 4.84% (inactive). For `CNS(=O)(=O)Cc1ccc2[nH]cc(CCN(C)C)c2c1`, the activity change, negative = inhibition was 8.81% (inactive). With `CC1=NN(c2ccccc2)C(=O)C1` the activity change, negative = inhibition was 5.32% (inactive). For `C1CCC(C(CC2CCCCN2)C2CCCCC2)CC1` (stereo unspecified), the activity change, negative = inhibition was -9.69% (inactive). In the case of `CN1CCCC(n2nc(Cc3ccc(Cl)cc3)c3ccccc3c2=O)CC1` (stereo unspecified), the activity change, negative = inhibition is reported as 4.52% (inactive). For `COC(=O)Nc1nc2ccc(S(=O)c3ccccc3)cc2[nH]1` (stereo unspecified), the activity change, negative = inhibition was 10.3% (inactive). In the case of `CC[C@H](NC(C)C)[C@H](O)c1ccc(O)c2[nH]c(=O)ccc12`, the activity change, negative = inhibition is reported as -1.12% (inactive). For `Oc1c(Cl)cc(Cl)c2cccnc12`, the activity change, negative = inhibition was -20.1% (inactive). For `O=S(=O)(O)CCS`, the activity change, negative = inhibition was 4.92% (inactive). In the case of `S=P(N1CC1)(N1CC1)N1CC1`, the activity change, negative = inhibition is reported as 7.1% (inactive). With `CC(=O)CC(c1ccccc1)c1c(O)c2ccccc2oc1=O` (stereo unspecified) the activity change, negative = inhibition was 15.6% (inactive). For `CC1=C(C(=O)O)N2C(=O)[C@@H](NC(=O)C(N)c3ccccc3)[C@H]2SC1` (stereo partly specified), the activity change, negative = inhibition was 1.54% (inactive). With `Nc1nc(=S)c2[nH]cnc2[nH]1` the activity change, negative = inhibition was 8.45% (inactive). With `COC(=O)Nc1nc2ccc(Sc3ccccc3)cc2[nH]1` the activity change, negative = inhibition was 4.46% (inactive).

Same assay, conditions: Drosophila S3 cells, BODIPY lipid droplet/cell ratio, laser cytometry; measured here: cell count channel max response; cells loaded with oleic acid
In the case of `Cc1ncc([N+](=O)[O-])n1CCO`, the max response is reported as 17.2%. For `COc1c(N2CCNC(C)C2)c(F)cc2c(=O)c(C(=O)O)cn(C3CC3)c12` (stereo unspecified), the max response was 19.6%. Work on `O=S(=O)(c1cccc2cnccc12)N1CCCNCC1` yielded a max response of 9.76%. `O=C(N[C@H](CO)[C@H](O)c1ccc([N+](=O)[O-])cc1)C(Cl)Cl` showed a max response of -11.7%. Molecule `Nc1[nH]c(=O)ncc1F` has a max response of 2.68%. For `CNS(=O)(=O)Cc1ccc2[nH]cc(CCN(C)C)c2c1`, the max response was 40%. `CC1=NN(c2ccccc2)C(=O)C1` gave a max response of 16.1%. Molecule `C1CCC(C(CC2CCCCN2)C2CCCCC2)CC1` (stereo unspecified) has a max response of -15.8%. Work on `CN1CCCC(n2nc(Cc3ccc(Cl)cc3)c3ccccc3c2=O)CC1` (stereo unspecified) yielded a max response of -4.14%. For `COC(=O)Nc1nc2ccc(S(=O)c3ccccc3)cc2[nH]1` (stereo unspecified), the max response was 14.2%. Work on `CC[C@H](NC(C)C)[C@H](O)c1ccc(O)c2[nH]c(=O)ccc12` yielded a max response of -20.9%. With `Clc1ccccc1CN1CCc2sccc2C1` the max response was -21%. Work on `CCCCOc1ccc(CC(=O)NO)cc1` yielded a max response of -2.68%. `Oc1c(Cl)cc(Cl)c2cccnc12` showed a max response of -11.5%. Work on `O=S(=O)(O)CCS` yielded a max response of 14.6%. `S=P(N1CC1)(N1CC1)N1CC1` gave a max response of 5.1%. Work on `CC(=O)CC(c1ccccc1)c1c(O)c2ccccc2oc1=O` (stereo unspecified) yielded a max response of 10.6%. In the case of `CCCOc1ccc(C(=O)OCCN(CC)CC)cc1N`, the max response is reported as 10.6%. Work on `CC1=C(C(=O)O)N2C(=O)[C@@H](NC(=O)C(N)c3ccccc3)[C@H]2SC1` (stereo partly specified) yielded a max response of -18.2%. `Nc1nc(=S)c2[nH]cnc2[nH]1` gave a max response of 14.3%. With `COC(=O)Nc1nc2ccc(Sc3ccccc3)cc2[nH]1` the max response was -3.56%.

Same assay, conditions: Drosophila S3 cells, BODIPY lipid droplet/cell ratio, laser cytometry; measured here: lipid channel max response; cells loaded with oleic acid
For `Cc1ncc([N+](=O)[O-])n1CCO`, the max response was 27.3%. In the case of `COc1c(N2CCNC(C)C2)c(F)cc2c(=O)c(C(=O)O)cn(C3CC3)c12` (stereo unspecified), the max response is reported as 29.5%. With `O=S(=O)(c1cccc2cnccc12)N1CCCNCC1` the max response was 6.29%. Molecule `O=C(N[C@H](CO)[C@H](O)c1ccc([N+](=O)[O-])cc1)C(Cl)Cl` has a max response of -6.22%. For `Nc1[nH]c(=O)ncc1F`, the max response was 3.39%. With `CNS(=O)(=O)Cc1ccc2[nH]cc(CCN(C)C)c2c1` the max response was 52.5%. Work on `CC1=NN(c2ccccc2)C(=O)C1` yielded a max response of 20.6%. `C1CCC(C(CC2CCCCN2)C2CCCCC2)CC1` (stereo unspecified) gave a max response of -21.2%. With `CN1CCCC(n2nc(Cc3ccc(Cl)cc3)c3ccccc3c2=O)CC1` (stereo unspecified) the max response was 2.11%. With `COC(=O)Nc1nc2ccc(S(=O)c3ccccc3)cc2[nH]1` (stereo unspecified) the max response was 29.6%. With `CC[C@H](NC(C)C)[C@H](O)c1ccc(O)c2[nH]c(=O)ccc12` the max response was -21.9%. Work on `Clc1ccccc1CN1CCc2sccc2C1` yielded a max response of -18.8%. `CCCCOc1ccc(CC(=O)NO)cc1` showed a max response of -0.905%. In the case of `Oc1c(Cl)cc(Cl)c2cccnc12`, the max response is reported as -27.9%. `O=S(=O)(O)CCS` gave a max response of 25.1%. For `S=P(N1CC1)(N1CC1)N1CC1`, the max response was 17.7%. For `CC(=O)CC(c1ccccc1)c1c(O)c2ccccc2oc1=O` (stereo unspecified), the max response was 30.9%. `CCCOc1ccc(C(=O)OCCN(CC)CC)cc1N` showed a max response of 9.95%. Work on `CC1=C(C(=O)O)N2C(=O)[C@@H](NC(=O)C(N)c3ccccc3)[C@H]2SC1` (stereo partly specified) yielded a max response of -16%. `Nc1nc(=S)c2[nH]cnc2[nH]1` showed a max response of 28.9%. Work on `COC(=O)Nc1nc2ccc(Sc3ccccc3)cc2[nH]1` yielded a max response of 3.98%.

Biological target: DNA repair nuclease/redox regulator APEX1 (Homo sapiens) (UniProt P27695)
Sequence (P27695 whole entry, looked up): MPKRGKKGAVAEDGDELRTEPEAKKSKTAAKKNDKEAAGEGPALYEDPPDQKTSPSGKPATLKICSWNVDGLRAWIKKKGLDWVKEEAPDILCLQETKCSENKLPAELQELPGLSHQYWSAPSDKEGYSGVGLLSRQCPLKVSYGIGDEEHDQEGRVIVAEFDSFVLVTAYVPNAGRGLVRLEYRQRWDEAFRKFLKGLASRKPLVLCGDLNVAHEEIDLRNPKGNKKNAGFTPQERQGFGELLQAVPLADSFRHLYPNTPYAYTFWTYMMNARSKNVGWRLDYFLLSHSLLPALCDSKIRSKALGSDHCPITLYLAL
Experiment: qHTS Validation Assay for Inhibitors of the Human Apurinic/apyrimidinic Endonuclease 1 (APE1) (AID 1705; active means well fitted inhibition curve with a large enough effect;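 further: TAMRA fluorescence gain over two minutes as APE1 cuts a quenched THF abasic duplex; on the % scale 0 is the no-effect control and ±100 the full control effect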)
Settings: purified APE1 endonuclease activity, fluorescence, titration; series mostly up to 57.1 µM
In short: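 Fluorogenic double-stranded THF abasic-site substrate (5'-TAMRA/3'-BHQ-2), 50 nM final. Enzyme preincubated with compound 15 min at room temperature, then substrate added. Kinetic fluorescence (ex 525/em 598 nm) read three times at 60 s intervals; activity taken as third-minus-first read difference.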
With `CC(C)NCC(O)c1ccc(NS(C)(=O)=O)cc1` (stereo unspecified) the outcome was “inactive”. In the case of `CCN(CC)CC#CCOC(=O)C(O)(c1ccccc1)C1CCCCC1` (stereo unspecified), the outcome is reported as “inactive”. In the case of `CCCCS(=N)(=O)CCC(N)C(=O)O` (stereo unspecified), the outcome is reported as “inactive”. With `CCN1CCCC1CNC(=O)c1cc(S(N)(=O)=O)ccc1OC` (stereo unspecified) the outcome was “inactive”. For `OCc1ccc(-c2nn(Cc3ccccc3)c3ccccc23)o1`, the outcome was “inactive”. With `O=C(O)C1CCCN(CCC=C(c2ccccc2)c2ccccc2)C1` (stereo unspecified) the outcome was “inactive”. For `CC1=C(C(=O)O)N2C(=O)[C@@H](NC(=O)C(N)c3ccccc3)[C@H]2SC1` (stereo partly specified), the outcome was “inactive”.
